Screening results: PubChem, Paczesny and Yang Labs, IUPUI and University of Michigan
This is one part of a sample in which hits are shown more often than they occur.
ST2 IL33 inh: inhibitors of human ST2 (IL1RL1) binding to IL-33 | Q01638 | AlphaLISA ST2-Fc/biotin-IL-33 interaction, 1 h | inhibition, % for hits at 17 µM | hit rate 2.3% among 78,000 | AID 1259354; in the data active = inhibition above about 30%
Target sequence (Q01638 whole entry, looked up): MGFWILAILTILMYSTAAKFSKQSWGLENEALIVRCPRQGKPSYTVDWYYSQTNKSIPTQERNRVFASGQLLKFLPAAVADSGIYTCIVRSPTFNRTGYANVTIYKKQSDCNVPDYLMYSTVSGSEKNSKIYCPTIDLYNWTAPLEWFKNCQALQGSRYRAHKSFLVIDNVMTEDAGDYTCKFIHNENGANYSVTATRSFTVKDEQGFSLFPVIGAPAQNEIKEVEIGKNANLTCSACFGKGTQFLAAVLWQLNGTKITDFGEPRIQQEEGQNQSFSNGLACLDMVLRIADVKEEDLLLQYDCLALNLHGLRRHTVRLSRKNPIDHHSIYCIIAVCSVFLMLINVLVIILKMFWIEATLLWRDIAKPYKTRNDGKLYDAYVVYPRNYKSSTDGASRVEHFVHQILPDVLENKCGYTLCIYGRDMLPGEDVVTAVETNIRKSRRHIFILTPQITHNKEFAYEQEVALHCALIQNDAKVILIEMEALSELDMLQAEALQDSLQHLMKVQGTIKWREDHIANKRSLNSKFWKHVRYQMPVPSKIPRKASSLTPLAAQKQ
* = called active by the depositor; i = inactive.

SMILES	ST2 IL33 inh
Cc1nc2scc(-c3ccc(C(C)C)cc3)c2c(=O)n1/N=C\N(C)C	i
COc1ccccc1N1CCN(CC[C@H]2CN(C(=O)N3CCOCC3)CC[C@H]2CC(=O)O)CC1	33.0%*
Cc1cnn(-c2ccc3nnc(-c4ccc(Cl)cc4)n3n2)c1	36.0%*
Cc1cccc(N=Cc2nc(-c3ccc(Cl)cc3)oc2O)n1	i
COc1ccccc1N1CCN(C(=O)c2cc(OC)c(OC)c(OC)c2)CC1	i
COc1ccc(N(C(=O)c2cc(C)cc(C)c2)C2C=CS(=O)(=O)C2)c(OC)c1 (stereo not drawn)	i
Cc1ccc(NC(=O)c2ccc([N+](=O)[O-])cc2)cc1F	i
Fc1ccc(CSc2nnnn2-c2ccccc2)cc1	i
Cc1ccc(N=Cc2nc(-c3ccccc3)oc2O)c(Br)c1	i
CN1C[C@@H](NC(=O)Nc2ccccc2)C[C@H]1c1nc(-c2ccc(F)cc2)no1	i
Cc1cc(N2CCOCC2)nc2ccc(NC(=O)CCC(=O)N3CCOCC3)cc12	i
CC(=O)OCc1c(C)cc(C)c(CNCc2cnc(C)cn2)c1C	i
Cc1ccc(CN(C(=O)c2cc(=O)[nH][nH]2)C2CC2)s1	i
COc1ccc(CNC(=O)C[C@@H]2O[C@H](CNS(C)(=O)=O)[C@@H](O)[C@H]2O)cc1	i
COc1ccccc1NC(=O)c1ccccc1F	i
COc1ccc(S(=O)(=O)N2CCCC2C(=O)NC2=NCCS2)cc1 (stereo not drawn)	i
CC(C)N1CCC(NCc2cccnc2N(C)Cc2ccccc2)CC1	i
CCOc1ccc(-n2c(SCC(=O)N3CCc4ccccc43)nc3c(c2=O)SCC3)cc1	i
COc1ccc(/C=c2\sc3nc4ccccc4n3c2=O)cc1O	50.0%*
Cc1ccccc1CN1CCC(CN(Cc2cccnc2)C(=O)C2=CCCC2)CC1	i
CCN(CC)CCNC(=O)c1ccc2c(c1)N(Cc1ccc(C)cc1)CCS2	i
Fc1ccccc1CN1CCOC(Cc2ccccc2)C1 (stereo not drawn)	i
CCOc1ccc(NC(=O)c2ccccc2OCC)c([N+](=O)[O-])c1	42.0%*
COc1ccccc1N1CCN([C@H]2[C@@H]3OC[C@@H](O3)[C@@H](NCc3ccc(-c4ccccc4)cc3)[C@@H]2O)CC1	i
COc1cccc(CN2CCN(Cc3ccc(-n4cccn4)cc3)CC2=O)c1	i
SMILES	ST2 IL33 inh
CN1CCCN(Cc2cccc(F)c2)CC1	i
O=c1c(NS(=O)(=O)c2cccc(F)c2)ccc2n1C[C@H]1C[C@@H]2CN(S(=O)(=O)c2cccs2)C1	44.0%*
CCCOc1ccc(C(=O)Nc2cc(-c3nc4ncccc4o3)ccc2C)cc1	i
COc1ccc(OC)c(/C=C2\N=C(c3cccs3)OC2=O)c1	i
O=C(O)c1ccc(N2CCCC2)c([N+](=O)[O-])c1	i
COc1ccc(CCNC(=O)CC(c2ccccc2)c2ccccc2)cc1OC	i
CN=c1scc(-c2ccc(Cl)cc2)n1C	i
O=C(C1CCCN1S(=O)(=O)c1cccc2nsnc12)N1CCCCC1 (stereo not drawn)	i
CC1=C(C(=O)OCc2ccccc2)C(c2ccccc2)n2nnnc2N1 (stereo not drawn)	i
O=C(c1cc(F)c(F)cc1F)N1CCOc2ccc(CN3CCc4sccc4C3)cc2C1	i
NNC(=O)C1CC1c1ccccc1 (stereo not drawn)	i
COc1ccc(NC(=O)c2coc(=O)c3ccccc23)c(OC)c1	i
COc1cc(/C=C2/SC(=O)NC2=O)ccc1O	i
Cc1nc([N+](=O)[O-])cn1CC(=O)c1ccccc1	i
CN1CCN(c2cc(N3CCN(CCO)CC3)ccc2[N+](=O)[O-])CC1	i
COc1ccc2cc3cc(C(=O)NCc4ccc(C)cc4)sc3nc2c1	31.0%*
COc1cc(/C=C2\C(=O)Nc3ccc(Br)cc32)cc([N+](=O)[O-])c1O	31.0%*
COc1ccc(CNC(=O)c2cnn3c2NC(c2ccc(C)cc2)CC3C(F)(F)F)cc1 (stereo not drawn)	i
COC(=O)[C@@H]1CN(C(=O)c2cccc(F)c2)CCN1C(=O)c1cccnc1	i
CN1CCN([C@@H]2[C@H](O)[C@H](CO)O[C@@H]2CNC(=O)c2cccc(F)c2)CC1	32.0%*
O=C(N[C@H]1CCN2C(=O)c3ccccc3NC(=O)[C@H]12)C1CCCC1	i
CC(O)CNc1ccc(C(F)(F)F)cc1[N+](=O)[O-] (stereo not drawn)	i
NC(=O)c1ccnc(-c2ccc(F)cc2Cl)c1	i
Cn1c(=O)c2c(nc(N3CCN(Cc4ccccc4)CC3)n2Cc2ccccc2Cl)n(C)c1=O	i
COc1ccccc1N/C=C(\C#N)c1nc(-c2ccc3c(c2)OCO3)cs1	41.0%*
SMILES	ST2 IL33 inh
O=C(Nc1ccc(S(=O)(=O)Nc2cnc3ccccc3n2)cc1)c1ccccc1F	i
O=S(=O)(c1ccc2c(c1)OCCO2)N1CCC(n2cnc3cccnc32)CC1	98.0%*
CCCc1ccc(Oc2cn[nH]c2-c2ccc(O)c(C)c2O)cc1	i
COc1ccc(C=Nc2c(C)n(C)n(-c3ccccc3)c2=O)cc1Br	i
O=c1n(Cc2cccc(F)c2F)nc(C2CCNCC2)n1Cc1ccccc1	i
CCCCNC(=O)c1cn(CC)c(=O)c2c1c1ccccc1n2C	i
Cc1cc(C)c2ccc(CO)nc2c1O	i
O=C(NCc1ccccn1)C1CC(=O)N(CCc2ccccc2)C1 (stereo not drawn)	i
Cc1ccc(S(=O)(=O)N=C2C=C(Nc3cccc(C(=O)O)c3)C(=O)c3ccccc32)c(C)c1	48.0%*
COc1ccc2c(c1)N(C(=O)C(C)N1C(=O)c3ccccc3C1=O)C(C)(C)C=C2C (stereo not drawn)	i
CC(=NCc1ccco1)c1c(-c2ccccc2)[nH]n(-c2nc3ccccc3s2)c1=O	i
O=C(CCN1CCCO1)NCc1cccnc1Oc1ccc(F)cc1F	i
COc1ccc(OC)c(C2C=C(Nc3ccccc3)C(=O)N2c2ccccc2)c1 (stereo not drawn)	i
NC(=O)CCn1c(COc2ccc(Cl)cc2Cl)nc2ccccc21	i
CCOC(=O)c1sc(=Nc2ccccc2)n(-c2ccccc2)c1C	i
O=[N+]([O-])c1cccc(C=Nc2cccc3ncccc23)c1O	i
COc1ccccc1OCCOc1ccc([N+](=O)[O-])cc1/C=C1/C(=O)N(c2ccccc2)N=C1C	i
COc1cc(NC(=O)NC[C@H]2O[C@@H](CO)[C@@H](O)[C@H]2N2CCN(c3cccc(C(F)(F)F)c3)CC2)cc(OC)c1	86.0%*
COc1ccc(Cl)cc1NC(=O)c1cccs1	i
Cc1cc(C)c2ccc(NN)nc2c1O	34.0%*
CCCCOC(=O)CSc1nnc(-c2ccccc2)c(=O)[nH]1	i
CN1C[C@@H](NC(=O)c2ccco2)C[C@H]1c1nc(-c2cccnc2)no1	49.0%*
COc1ccc(OC)c(-c2cc(C(=O)NC3CCCC3)no2)c1	i
N#C/C(=C\c1ccccc1[N+](=O)[O-])c1nc(-c2ccc(Cl)c(Cl)c2)cs1	i
O=C(O)c1c(NC(=O)c2cccc3ccccc23)sc2c1CCCC2	i
COc1ccc(N2CN=c3s/c(=C\c4ccc(OC)c(OC)c4)c(=O)n3C2)cc1	35.0%*
CC1=C(C(=O)OC2CCCC2)C(c2ccc(O)cc2)NC(=O)N1 (stereo not drawn)	i
CN1C[C@@H](NC(=O)CCC(=O)O)C[C@H]1c1nc(-c2ccccc2)no1	i
NS(=O)(=O)c1ccc(NC(=O)c2ccccc2[N+](=O)[O-])cc1	32.0%*
O=C(Nc1c2c(nn1-c1ccc(F)cc1)CS(=O)C2)c1cccc(F)c1 (stereo not drawn)	i
